Our source for the outcome and AC50 values is PubChem BioAssay (EPA / NIEHS).

Some compounds were tested as several samples or in several runs, with calls that do not always agree. Activity calls are given as the source filed them. Rule for the calls: active = hit-call score of the fitted dose curve at least 0.9, where 1 is the maximum; inactive = score below 0.9.

Assay [1] is described as follows: ATG_CRE_CIS: Attagene CIS-FACTORIAL HepG2 Assay for human cAMP Responsive Element (CRE) binding protein 3 (AID 2282926). As to conditions: HepG2 CRE cis-reporter, Attagene multiplexed mRNA; actives raise or lower the signal. The essentials: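 Cells carrying cis-regulated reporter constructs respond through their own endogenous factors. After 24 h treatment, RNA is reverse-transcribed, amplified, labelled and sized by capillary electrophoresis; up- and down-regulation are both scored against vehicle.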

In assay [2] the target is CCAAT/enhancer-binding protein beta (Homo sapiens) (UniProt P17676). Put plainly: ATG_C_EBP_CIS: Attagene CIS-FACTORIAL HepG2 Assay for human CCAAT/Enhancer Binding Protein (C/EBP) beta (AID 2282927). The note with it: HepG2 Attagene cis-factorial transcription factor reporter; actives raise or lower the signal. The method, boiled down: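 Changes in reporter mRNA, rather than exogenous chimeric receptor activity, reflect native C/EBP signalling in transfected HepG2 cells dosed for 24 h; transcripts are detected by RT-PCR and capillary electrophoresis.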
Sequence of CCAAT/enhancer-binding protein beta (Homo sapiens) (P17676 whole entry, looked up): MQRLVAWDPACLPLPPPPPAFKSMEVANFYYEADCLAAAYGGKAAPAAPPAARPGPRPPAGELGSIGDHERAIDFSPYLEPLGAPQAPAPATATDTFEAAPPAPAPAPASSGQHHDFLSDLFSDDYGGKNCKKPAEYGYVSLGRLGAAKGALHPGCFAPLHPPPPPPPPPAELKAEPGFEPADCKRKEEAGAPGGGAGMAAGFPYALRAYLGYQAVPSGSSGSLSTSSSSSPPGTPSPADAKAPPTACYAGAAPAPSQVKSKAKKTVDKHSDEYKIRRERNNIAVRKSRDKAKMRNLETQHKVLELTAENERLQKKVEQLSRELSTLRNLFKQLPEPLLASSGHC

Assay [3] in a line: ATG_CMV_CIS: Attagene CIS-FACTORIAL HepG2 Assay for human CMV (Internal Marker) (AID 2282928).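 Note: endpoint acts as a background internal control marker rather than a target.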 The note with it: HepG2 CMV promoter reporter, transcription factor profiling; actives raise or lower the signal. The method, boiled down:
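Readout: fluorescent reporter cDNA fragments separated by capillary electrophoresis after RT-PCR and HpaI cut. Cells: HepG2 carrying transfected cis-promoter reporter constructs, dosed 24 h. Endpoint serves as background internal-marker control, fit bidirectionally versus DMSO.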

Assay [4] is described as follows: APR_HepG2_MitoMembPot_72hr: Apredica 72-hour HepG2 Assay for Mitochondrial Membrane Potential (AID 2282917). As to conditions: imaging, actives raise or lower the signal. The method, boiled down: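 Membrane potential read by MitoTracker Red CMXRos (250 nM, 30 min, pre-fixation) fluorescence imaging of HepG2 after 72 hr exposure. Ten concentrations, 0.39–200 uM, duplicate wells, 0.5% DMSO; fitted in both directions against DMSO baseline.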

Assay [5] can be described thus: APR_HepG2_MicrotubuleCSK_72hr: Apredica 72-hour HepG2 Assay for Microtubule CSK Stabilty (AID 2282919). As to conditions: HepG2 microtubule cytoskeleton, high-content imaging, actives raise or lower the signal. The essentials:
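High-content imaging of alpha-tubulin staining in fixed HepG2 cells after 72 hr treatment with ten concentrations from 0.39 to 200 uM (0.5% DMSO). Fitting was bidirectional against DMSO; taxol served as positive control.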

Assay [6] can be described thus: APR_HepG2_P-H2AX_24hr: Apredica 24-hour HepG2 Assay for H2AX Phosphorylation (AID 2282920). The note with it: high-content imaging, actives raise or lower the signal. The method, boiled down: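 Signal comes from a FITC-labeled secondary detecting phospho-histone H2A.x in fixed HepG2 cells, quantified by automated imaging at 20x. Dosing ran 24 hr across 0.39–200 uM with 0.5% v/v DMSO.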

The nature of assay [7]: APR_HepG2_StressKinase_72hr: Apredica 72-hour HepG2 Assay for Stress Kinase (AID 2282921). The note with it: HepG2 stress kinase (phospho-c-Jun) imaging, actives raise or lower the signal. The essentials: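 Stress kinase signal reflects nuclear phospho-c-Jun staining in fixed, permeabilized cells exposed 72 h to compound at 0.39–200 uM; DMSO-normalized, fitted for increases or decreases.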

Assay [8] in a line: APR_HepG2_StressKinase_24hr: Apredica 24-hour HepG2 Assay for Stress Kinase (AID 2282922). The note with it: HepG2 stress kinase (phospho-c-Jun) imaging, actives raise or lower the signal. The method, boiled down: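 High-content imaging of phospho-c-Jun immunofluorescence in fixed, permeabilized HepG2 cells after 24 h dosing. Ten concentrations, 0.39 to 200 uM, run in duplicate at 0.5% v/v DMSO; gain or loss of signal versus DMSO.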

Assay [9] can be described thus: APR_HepG2_MitoMass_72hr: Apredica 72-hour HepG2 Assay for Mitochondrial Mass (AID 2282924).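 Note: MitoTracker Red CMXRos stain intensity per cell imaged as mitochondrial mass.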 As to conditions: high-content imaging, actives raise or lower the signal. The essentials: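 Readout is imaged MitoTracker Red (250 nM, 30 min, pre-fixation) signal, fitted bidirectionally against DMSO baseline. Human HepG2 liver cells received compound 0.39–200 uM in duplicate for 72 hr, final DMSO 0.5%.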

Regarding `O=[N+]([O-])c1cc([As](=O)(O)O)ccc1O`, the result in assay [1], in assay [2] and in assay [3] was inactive.

As to `[Cl][Sn]([c]1ccccc1)([c]1ccccc1)[c]1ccccc1`, in [1], the AC50 – broadly, the midpoint of the concentration-response curve, whichever way the signal moves – is 0.367 µM (active). For the same compound, the result in assay [2] and in assay [3] was inactive.

In the case of `CN(C)c1ccc(N=O)cc1`, the call in assay [1] and in assay [2] was inactive. The AC50 in [3] was 7.81 µM (active).

In the case of `CN(C)C(=S)S`, the result in [4], in [8], in assay [1] and in assay [2] was inactive. For the same compound, the AC50 in assay [5] is 1.78 µM (active); in assay [6], 12 µM (active); in [7], 1.16 µM (active); in [9], 0.0391 µM (active); in [3], 26.2 µM (active).

With `CCCCCCCCCCCCOS(=O)(=O)O`, the outcome in assay [1], in assay [2] and in [3] was inactive.

Regarding `Cc1cc(Cl)ccc1OCCCC(=O)O`, the compound was called inactive in assay [1], in [2] and in assay [3].

`Cc1cccc(N=Nc2ccc(N(C)C)cc2)c1`: the compound was classed as inactive in assay [1], in assay [2] and in assay [3].

Regarding `Cc1cc(C)cc(C)c1`, the compound was classed as inactive in assay [4], in assay [5], in assay [6], in assay [7], in [8] and in assay [9]. The result in [1], in assay [2] and in [3] was inactive.

Regarding `O=C(O)C1(c2ccc3c(c2)OC[C@H](Cc2ccc(-c4ccccc4)cc2)[C@H]3O)CCCC1`, the compound was classed as inactive in [4], in [5], in [1] and in assay [2]. In addition, the AC50 in assay [6] was 108 µM (active); in assay [7], 116 µM (active); in assay [8], 111 µM (active); in assay [9] it was 112 µM (active); in assay [3], 6.98 µM (active).

Consider `COc1ccccc1N`, for which the call in [6], in assay [7], in [8], in [1], in assay [2] and in assay [3] was inactive.

On to `CC(C)(C)c1ccccc1O`, for which the compound was classed as inactive in assay [4], in assay [5], in [6], in assay [7], in assay [8] and in assay [9]. Also, the result in [3] was inactive. Moreover, the AC50 in assay [1] is 174 µM (active); in assay [2], 163 µM (active).

On to `C[CH2][Hg][S]c1ccccc1C(=O)O`, for which the results for the AC50 in assay [1] and in assay [2] were 2.94 µM (active) and 2.23 µM (active), respectively. Further, the compound was called inactive in assay [3].

For `CCOP(=S)(OCC)SCS(=O)(=O)C(C)(C)C`, the compound was called inactive in [1], in [2] and in assay [3].

For the compound `C#CCOC(=O)/C=C(C)/C=C/CC(C)CCCC(C)C` (stereo unspecified), the AC50 was 39.7 µM (active) in [1] and 36.9 µM (active) in assay [3]. The result in assay [2] was inactive.

Regarding `Oc1cc(Cl)c(Cl)cc1Cl`, the result in assay [4], in [5], in assay [8] and in [9] was inactive. In addition, the AC50 in assay [6] was 38.9 µM (active); in [7], 51.8 µM (active); in [1] it was 39.7 µM (active); in assay [2] it was 46.5 µM (active); in [3], 27.2 µM (active).

As for `N#Cc1ccccc1Cl`, the call in assay [1], in [2] and in assay [3] was inactive.

With `CC1(C)[C@H](/C=C2\CCSC2=O)[C@@H]1C(=O)OCc1coc(Cc2ccccc2)c1`, the outcome in [1], in [2] and in assay [3] was inactive.

Turning to `CC(=Cc1ccccc1)[N+](=O)[O-]`, the compound was called inactive in assay [1] and in [2]. Also, the AC50 in assay [3] was 19.3 µM (active).

For the compound `OCCN(CCO)CCO`, the compound was called inactive in [4], in assay [5], in [6], in [7], in assay [8] and in [9]. The compound was classed as inactive in assay [1], in assay [2] and in [3].

Regarding `CC(C)[C@@H](Nc1ccc(C(F)(F)F)cc1Cl)C(=O)OC(C#N)c1cccc(Oc2ccccc2)c1` (stereo partly specified), the compound was classed as inactive in assay [1], in assay [2] and in assay [3].

On to `CC(C)N(C(=O)CCl)c1ccccc1`, for which the result in [1], in [2] and in assay [3] was inactive.

As to `O=c1oc2ccccc2c(O)c1C(CC(O)c1ccc(-c2ccc(Br)cc2)cc1)c1ccccc1` (stereo unspecified), the AC50 in [1] was 39 µM (active). Further, the compound was called inactive in [1], in assay [2] and in assay [3].

Regarding `CCCCCCCCCCCCc1cccc(S(=O)(=O)O)c1`, the compound was called inactive in [4], in assay [5], in assay [6], in assay [7], in assay [8] and in assay [9]. In addition, the call in assay [1], in [2] and in [3] was inactive.

On to `Clc1cccc(Cl)c1`, for which the call in [4], in assay [5], in assay [6], in [7], in assay [8] and in [9] was inactive. Also, the outcome in assay [1], in [2] and in assay [3] was inactive.

Turning to `N#Cc1cccnc1`, the call in assay [4], in [5], in [6], in assay [7], in assay [8] and in [9] was inactive. Also, the call in assay [1], in assay [2] and in assay [3] was inactive.

Take `c1ccc2c(c1)Oc1ccccc1O2`: the outcome in [1], in [2] and in assay [3] was inactive.

In the case of `CC(C)[N+](=O)[O-]`, the call in assay [1], in [2] and in assay [3] was inactive.

Consider `CCCSP(=S)(OCC)Oc1ccc(SC)cc1` (stereo unspecified), for which the call in assay [1], in assay [2] and in [3] was inactive.

`COC(F)(C(F)(F)C(F)(F)F)C(F)(C(F)(F)F)C(F)(F)F` (stereo unspecified): the result in assay [1], in [2] and in assay [3] was inactive.

In the case of `CCCCCCCCBr`, the call in assay [1], in assay [2] and in [3] was inactive.

Take `O=C(O)CC(O)(CC(=O)O)C(=O)O`: the compound was classed as inactive in assay [1], in assay [2] and in assay [3].

Take `O=C(Cl)OCCOCCOC(=O)Cl`: the outcome in [1], in [2] and in [3] was inactive.

Consider `CC(C=O)Cc1ccc2c(c1)OCO2` (stereo unspecified), for which the result in assay [1], in [2] and in [3] was inactive.

In the case of `CCCCC(CC)C(=O)Cl` (stereo unspecified), the compound was classed as inactive in assay [1], in assay [2] and in assay [3].

Regarding `C[N+](C)(C)Cc1ccccc1`, the compound was classed as inactive in assay [1], in [2] and in assay [3].

As for `O=C(O)COc1cc(Cl)c(Cl)cc1Cl`, the compound was called inactive in assay [1], in assay [2] and in [3].
